Unmarked numbers belong to inactive results. Calls of active or inactive are those of the source. Calls follow the shape of the dose curve; as a rule, active = well fitted curve in the direction sought with a large enough effect in the repeat runs; inconclusive = weak or mixed curves; inactive = flat fitted curve, though single readings scatter.
assay: qHTS assay to test for compound auto fluorescence at 460 nm (blue) in HEK293 cells (AID 720678); settings: blue autofluorescence 405/460 nm; series mostly up to 91.3 µM
Excerpt: National Center for Advancing Translational Sciences [NCATS]
NIH Chemical Genomics Center [NCGC]
U.S. Environmental Protection Agency [EPA]
National Institutes of Environmental Health Sciences [NIEHS]
National Toxicology Program [NTP]
U.S. Food and Drug Administration [FDA]
Compound auto fluorescence often interferes with screening of the compound library against various biological targets and signaling pathways. Some of these compounds may have fluorophoric properties. Such properties may interfere with the assay outputs resulting in false positives and/or negatives. To decrease such complications and ensure the compound activities are relevant in terms of biological response, the Tox21 10K compound library was screened for auto fluorescence.
From the fluorophores used as reporter signals in our screening assays, the auto fluorescence equivalencies of compounds against three fluorophores have been evaluated: Triamterene, Fluorescein and Rose Bengal sodium for blue, green and red fluorescence, respectively. The fluorescence intensities were measured using Excitation/Emission wavelengths at 405/460nm, 485/535nm and 540/590nm for blue, green and red labels, respectively. This assay includes the blue fluorescence data.
Tox21 Assay Protocol Summary:
2,000 HEK293 cells in 5 uL of culture medium containing 10% dialyzed FBS per well were dispensed into black wall/clear bottom 1536-well plates using a Multidrop Combi Dispenser (Thermo Scientific). The assay plates were incubated for 4-5 hr at 37C to allow cell attachment to the well bottom, followed by the transfer of 23 nL compound or DMSO vehicle by a pintool work station (Kalypsys, San Diego, CA). After the assay plates were incubated overnight at 37C and 5% CO2, fluorescence intensities in the assay plates were measured by an Envision (PerkinElmer, Shelton, CT) plate reader using three labels for measuring blue, green and red fluorescence at […] 460, 535 and 590nm respectively.
% is scaled to controls: 0 for no effect and ±100 for the full control effect.

Structure (SMILES)	outcome	fluorescence, % of triamterene
ClCOCCl	inactive	
CCCC[N+](=O)[O-]	inactive	
CC(C)(O)C(Cl)(Cl)Cl	inactive	
C/C(=N\NC(=O)Nc1cc(F)cc(F)c1)c1ncccc1C(=O)O	inactive	
C[C@@H](N)[C@@H](O)c1ccccc1		0.0027% [at 18.6 µM]
COc1cccc([C@@]2(O)CCCC[C@@H]2CN(C)C)c1	inactive	
O=C(Cl)C(Cl)Cl	inactive	
O=C(CCl)NCO	inactive	
C#CC(C)(C)O	inactive	
CC(C)[N+](C)(CCC(C(N)=O)(c1ccccc1)c1ccccc1)C(C)C		0.0132% [at 18.6 µM]
ClCCCCl	inactive	
CCCOc1nn(C(=O)NS(=O)(=O)c2ccccc2C(=O)OC)c(=O)n1C	inactive	
COC(=O)c1ccc(CBr)cc1	inactive	
CC(C)(C)NC[C@H](O)c1ccc(O)cc1Cl	inactive	
CC[C@@H](CO)NC(=O)[C@@H]1C=C2c3cccc4[nH]cc(c34)C[C@H]2N(C)C1	inactive	
CC(C)(C1CCC(O)CC1)C1CCC(O)CC1 (stereo not given)	inactive	
CCN(CC)CCOC(=O)C(O)(c1ccccc1)c1ccccc1	inactive	
Cc1ccc2cc(C)ccc2c1	inactive	
O=c1[nH]c2ccccc2o1	inactive	
C=C1C[C@@H]2[C@H](CC[C@]3(C)C(=O)CC[C@@H]23)[C@@]2(C)C=CC(=O)C=C12	inactive	

Structure (SMILES)	outcome	fluorescence, % of triamterene
Oc1ccc2c3c1O[C@H]1[C@@H](O)C=C[C@H]4[C@@H](C2)NCC[C@@]341	inactive	
[P]#[In]	inactive	
O=C(Cl)C(Cl)(Cl)Cl	inactive	
O=C(Cl)/C=C/C(=O)Cl	inactive	
ClCCCCCCCl	inactive	
CC1N=C(N)OC1c1ccccc1 (stereo not given)	inactive	
C/C=C/CC#N	inactive	
c1ccc2c(c1)CCNC2	inactive	
COc1ccccc1OC	inactive	
S=C=S	inactive	
CCc1cc(OC)c(C[C@H](C)N)cc1OC	inactive	
CCOC(=O)N(C)N=O	inactive	
N[C@@H](Cc1ccc(Oc2cc(I)c(O)c(I)c2)c(I)c1)C(=O)O	inactive	
CCCC(C)C1(CC)C(=O)N=C(S)NC1=O (stereo not given)	inactive	
ClC1=C(Cl)C2(Cl)C(CBr)CC1(Cl)C2(Cl)Cl (stereo not given)	inactive	
C[C@H]1CCCC(=O)CCC/C=C/c2cc(O)cc(O)c2C(=O)O1	inactive	
CCN[C@H](C)Cc1cccc(C(F)(F)F)c1	inactive	
CCC1(CC)C(=O)C=CNC1=O	inactive	
CC1NCCOC1c1ccccc1 (stereo not given)	inactive	
CN1COCN(Cc2cnc(Cl)s2)/C1=N\[N+](=O)[O-]	inactive	
